Reference: the supplement of paper PMC6411743
± gives the standard deviation of the averaged measurements. The full data set covers some 6,200 targets. This sample favours those with the largest changes.

Key:
Test in all cases: NP40-soluble protein abundance relative to vehicle (solubility fold change) (ratio); higher = more soluble protein in presence of AMP-PNP
D6R9V8|Q9UKY7 = molecular target: T1, D6R9V8|Q9UKY7 (UniProt Q9UKY7)
T1 sequence (whole entry): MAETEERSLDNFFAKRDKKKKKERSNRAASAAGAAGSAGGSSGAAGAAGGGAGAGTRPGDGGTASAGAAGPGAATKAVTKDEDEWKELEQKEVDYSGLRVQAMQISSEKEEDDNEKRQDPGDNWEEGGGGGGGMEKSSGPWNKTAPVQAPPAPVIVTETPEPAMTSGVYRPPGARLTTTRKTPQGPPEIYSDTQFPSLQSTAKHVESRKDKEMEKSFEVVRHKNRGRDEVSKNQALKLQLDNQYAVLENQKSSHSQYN
Summary of the method: (§1)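 Across three independent experiments, values are fold changes against the detergent-processed vehicle for each replicate, based on vsn-normalised intensities. The samples were Jurkat crude lysate treated with eight concentrations (0.1 to 10 mM) for 10 min at room temperature and then 3 min at 37 °C. Lysate was solubilised with 0.8% NP40 and benzonase, ultracentrifuged, and the supernatant analysed by TMT-labelled LC-MS/MS.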

E9PNW4|E9PR17|P13987 = molecular target: T2, E9PNW4|E9PR17|P13987 (UniProt P13987)
T2 sequence (whole entry): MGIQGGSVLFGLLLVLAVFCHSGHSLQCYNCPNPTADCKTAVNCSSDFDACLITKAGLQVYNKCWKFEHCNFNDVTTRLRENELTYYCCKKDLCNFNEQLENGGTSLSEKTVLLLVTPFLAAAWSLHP
Summary of the method: as §1

UniProt O43861|O43861-2 = molecular target: T3, UniProt O43861|O43861-2
T3 sequence (whole entry): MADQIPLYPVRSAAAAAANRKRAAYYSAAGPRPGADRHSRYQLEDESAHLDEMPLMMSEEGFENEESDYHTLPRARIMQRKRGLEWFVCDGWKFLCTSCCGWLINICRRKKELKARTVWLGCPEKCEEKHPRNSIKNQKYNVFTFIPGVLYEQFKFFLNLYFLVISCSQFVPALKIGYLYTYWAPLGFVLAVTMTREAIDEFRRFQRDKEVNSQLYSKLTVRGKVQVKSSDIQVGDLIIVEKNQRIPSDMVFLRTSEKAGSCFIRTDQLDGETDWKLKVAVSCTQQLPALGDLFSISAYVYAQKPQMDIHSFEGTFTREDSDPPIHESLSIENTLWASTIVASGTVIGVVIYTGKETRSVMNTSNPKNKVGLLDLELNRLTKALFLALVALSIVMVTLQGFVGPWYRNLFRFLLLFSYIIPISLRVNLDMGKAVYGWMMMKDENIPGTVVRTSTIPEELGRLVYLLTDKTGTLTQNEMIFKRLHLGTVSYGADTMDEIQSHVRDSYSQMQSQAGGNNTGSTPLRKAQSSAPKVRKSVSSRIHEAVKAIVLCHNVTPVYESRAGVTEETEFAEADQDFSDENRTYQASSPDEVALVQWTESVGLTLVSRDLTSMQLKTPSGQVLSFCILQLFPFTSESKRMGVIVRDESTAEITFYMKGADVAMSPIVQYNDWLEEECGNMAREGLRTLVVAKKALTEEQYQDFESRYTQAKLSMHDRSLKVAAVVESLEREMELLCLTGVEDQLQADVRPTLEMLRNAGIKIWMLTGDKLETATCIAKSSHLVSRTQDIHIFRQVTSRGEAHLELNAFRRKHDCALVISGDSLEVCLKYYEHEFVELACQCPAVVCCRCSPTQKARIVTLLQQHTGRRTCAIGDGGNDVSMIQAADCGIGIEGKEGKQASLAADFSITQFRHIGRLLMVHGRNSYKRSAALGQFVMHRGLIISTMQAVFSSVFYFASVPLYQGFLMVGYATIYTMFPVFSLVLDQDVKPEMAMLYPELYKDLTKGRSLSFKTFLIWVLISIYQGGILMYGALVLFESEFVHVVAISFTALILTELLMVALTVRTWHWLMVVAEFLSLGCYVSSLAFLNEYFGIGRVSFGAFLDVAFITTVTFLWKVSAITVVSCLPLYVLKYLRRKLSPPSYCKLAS
Summary of the method: as §1

ZW10 = molecular target: T4, ZW10 (UniProt O43264)
T4 sequence (whole entry): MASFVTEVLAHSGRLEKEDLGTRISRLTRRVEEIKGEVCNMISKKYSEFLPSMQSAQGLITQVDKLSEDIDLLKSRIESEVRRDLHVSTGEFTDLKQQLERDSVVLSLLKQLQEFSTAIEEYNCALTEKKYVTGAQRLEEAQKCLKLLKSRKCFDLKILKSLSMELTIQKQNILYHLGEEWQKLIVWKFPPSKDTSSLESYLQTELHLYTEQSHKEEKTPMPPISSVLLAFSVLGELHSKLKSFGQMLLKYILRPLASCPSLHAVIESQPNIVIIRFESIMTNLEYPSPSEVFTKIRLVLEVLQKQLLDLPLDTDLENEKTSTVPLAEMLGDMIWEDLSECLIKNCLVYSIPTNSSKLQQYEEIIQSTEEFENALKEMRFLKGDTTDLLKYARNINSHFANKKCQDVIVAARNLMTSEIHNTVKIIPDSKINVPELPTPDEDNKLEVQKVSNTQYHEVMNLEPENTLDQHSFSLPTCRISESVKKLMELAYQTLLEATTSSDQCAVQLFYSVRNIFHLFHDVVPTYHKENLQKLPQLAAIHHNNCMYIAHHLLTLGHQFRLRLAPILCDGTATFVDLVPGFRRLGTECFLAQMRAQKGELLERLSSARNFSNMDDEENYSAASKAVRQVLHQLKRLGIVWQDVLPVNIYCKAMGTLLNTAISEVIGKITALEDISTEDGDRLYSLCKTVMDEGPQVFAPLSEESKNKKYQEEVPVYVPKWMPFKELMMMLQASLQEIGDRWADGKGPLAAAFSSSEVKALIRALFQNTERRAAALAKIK
Summary of the method: as §1

With `Nc1ncnc2c1ncn2[C@@H]1O[C@H](COP(=O)(O)OP(=O)(O)NP(=O)(O)O)[C@@H](O)[C@H]1O` [adenylyl imidodiphosphate] the NP40-soluble protein abundance (D6R9V8|Q9UKY7; concentration: 1mM) was 1.03 ± 0.021, the NP40-soluble protein abundance (D6R9V8|Q9UKY7; concentration: 2mM) was 1.09 ± 0.089 and the NP40-soluble protein abundance (D6R9V8|Q9UKY7; concentration: 4mM) was 1.03 ± 0.034. It also gave an NP40-soluble protein abundance (D6R9V8|Q9UKY7; concentration: 6mM) of 1.04 ± 0.034, an NP40-soluble protein abundance (D6R9V8|Q9UKY7; concentration: 8mM) of 0.993 ± 0.028 and an NP40-soluble protein abundance (D6R9V8|Q9UKY7; concentration: 10mM) of 1.05 ± 0.07. For the same compound, the NP40-soluble protein abundance (E9PNW4|E9PR17|P13987; concentration: 1mM) was 1.05 ± 0.053, the NP40-soluble protein abundance (E9PNW4|E9PR17|P13987; concentration: 2mM) was 1.11 ± 0.13 and the NP40-soluble protein abundance (E9PNW4|E9PR17|P13987; concentration: 4mM) was 1.03 ± 0.049. It also gave an NP40-soluble protein abundance (E9PNW4|E9PR17|P13987; concentration: 6mM) of 1.07 ± 0.051, an NP40-soluble protein abundance (E9PNW4|E9PR17|P13987; concentration: 8mM) of 1.1 ± 0.015 and an NP40-soluble protein abundance (E9PNW4|E9PR17|P13987; concentration: 10mM) of 1.06 ± 0.03. The NP40-soluble protein abundance (UniProt O43861|O43861-2; concentration: 1mM) was 1.01 ± 0.022, the NP40-soluble protein abundance (UniProt O43861|O43861-2; concentration: 2mM) was 1 ± 0.012 and the NP40-soluble protein abundance (UniProt O43861|O43861-2; concentration: 4mM) was 1.01 ± 0.025. The NP40-soluble protein abundance (UniProt O43861|O43861-2; concentration: 6mM) was 0.986 ± 0.013, the NP40-soluble protein abundance (UniProt O43861|O43861-2; concentration: 8mM) was 1 ± 0.041 and the NP40-soluble protein abundance (UniProt O43861|O43861-2; concentration: 10mM) was 1.024 ± 0.0049. For the same compound, the NP40-soluble protein abundance (ZW10; concentration: 1mM) was 0.994 ± 0.031, the NP40-soluble protein abundance (ZW10; concentration: 2mM) was 0.974 ± 0.043 and the NP40-soluble protein abundance (ZW10; concentration: 4mM) was 0.977 ± 0.047. The NP40-soluble protein abundance (ZW10; concentration: 6mM) was 0.936 ± 0.064, the NP40-soluble protein abundance (ZW10; concentration: 8mM) was 0.919 ± 0.081 and the NP40-soluble protein abundance (ZW10; concentration: 10mM) was 0.941 ± 0.07.
